# Assay outcomes: PubChem, National Center for Advancing Translational Sciences (NCATS)
# Pol kappa inh-1 – qHTS for Inhibitors of Polymerase Kappa; DNA polymerase kappa (Homo sapiens), Q9UBT6; purified Pol kappa, fluorescent DNA synthesis assay, 10 min; Potency, µM (doses to about 107 µM), for inactives: at the highest dose activity, negative = inhibition, usual class: inhibitors; 0.53% of 400,000 active; also: potency is read from the fitted curve at half-maximal effect; % is scaled to controls: 0 for no effect and ±100 for the full control effect
#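 Inhibition of 10 nM Pol kappa is measured by a fluorescent read-out at 0 and 10 min following addition of 50 nM substrate (final), with a 15-min room-temperature compound preincubation.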
# POLB inh – qHTS Assay for Inhibitors of DNA Polymerase Beta; 1.3% of 340,000 active; P06746; Pol beta primer extension/strand displacement, fluorescence kinetic; Potency, µM (titrated, usually from 114 µM), without a hit: at the highest dose activity change, negative = inhibition, usual class: inhibitors; also: potency is read from the fitted curve at half-maximal effect; % is scaled to controls: 0 for no effect and ±100 for the full control effect
#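 Curves were derived by four-parameter Hill fits of normalized qHTS data. The kinetic fluorescent primer-extension read was taken at 0 and 10 min after 50 nM substrate, following a 15 min room-temperature preincubation of 10 nM enzyme with compounds.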
# TDP1 inh – qHTS Assay for Inhibitors of Tyrosyl-DNA Phosphodiesterase (TDP1); recombinant TDP1, AlphaScreen DNA substrate cleavage; Potency, µM (doses to about 130 µM), inactives show top-dose activity change, negative = inhibition, usual class: inhibitors; 0.28% of 350,000 active; also: potency is read from the fitted curve at half-maximal effect; % is scaled to controls: 0 for no effect and ±100 for the full control effect; nearly all actives have a fitted effect of over 40% in size
# Target sequence (Q9NUW8 whole entry, looked up): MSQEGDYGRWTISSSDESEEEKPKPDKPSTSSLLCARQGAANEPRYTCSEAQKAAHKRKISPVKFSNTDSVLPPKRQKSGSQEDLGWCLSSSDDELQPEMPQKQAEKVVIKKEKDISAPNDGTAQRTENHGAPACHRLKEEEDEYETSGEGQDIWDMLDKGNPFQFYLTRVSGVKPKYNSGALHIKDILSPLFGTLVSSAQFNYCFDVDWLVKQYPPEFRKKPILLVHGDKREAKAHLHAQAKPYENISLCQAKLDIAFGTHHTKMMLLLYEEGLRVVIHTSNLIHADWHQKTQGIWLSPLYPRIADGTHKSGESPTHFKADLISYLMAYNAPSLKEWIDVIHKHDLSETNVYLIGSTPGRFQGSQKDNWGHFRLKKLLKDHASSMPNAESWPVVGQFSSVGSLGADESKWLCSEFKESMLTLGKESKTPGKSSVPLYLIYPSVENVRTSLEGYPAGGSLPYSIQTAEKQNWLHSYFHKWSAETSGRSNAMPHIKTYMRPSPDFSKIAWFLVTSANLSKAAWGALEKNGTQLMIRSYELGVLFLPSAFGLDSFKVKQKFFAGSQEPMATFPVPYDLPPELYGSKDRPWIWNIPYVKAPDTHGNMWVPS
#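 Compounds were preincubated with Tdp1 (1 nM final) for 15 min at room temperature before substrate (15 nM final) started a 5 min reaction; beads (10 ug/ml final) were then added for 10 min before AlphaScreen detection.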
# FEN1 inh – qHTS Assay for the Inhibitors of Human Flap endonuclease 1 (FEN1); P39748; Recombinant FEN1 flap cleavage, fluorescence, 15 min; Potency, µM (titrated, usually from 114 µM), for the others: at the highest dose activity change, negative = inhibition, hits mostly inhibitors; 0.35% of 390,000 active; also: potency is read from the fitted curve at half-maximal effect; % is scaled to controls: 0 for no effect and ±100 for the full control effect; nearly all actives have a fitted effect of over 65% in size
#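 Quantitative HTS format: each compound was titrated, incubated with 10 nM nuclease for 15 min at room temperature, then challenged with flap substrate at 50 nM final. Signal change over 15 min gave concentration–effect curves.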
# Pol eta inh-1 – qHTS for Inhibitors of Polymerase Eta. DNA polymerase eta (Homo sapiens), Q9Y253. recombinant Pol eta, fluorescent DNA replication assay. 1.2% of 390,000 active. Potency, µM (doses to about 114 µM), without a hit: at the top dose activity change, negative = inhibition, usual class: inhibitors; also: potency is read from the fitted curve at half-maximal effect; % is scaled to controls: 0 for no effect and ±100 for the full control effect
#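 Pol eta (10 nM) was preincubated with compounds for 15 min at room temperature, after which fluorescent replication substrate (50 nM final) was added to start the reaction. Fluorescence was read kinetically at 0 and 10 min.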
# POLI inh – qHTS for Inhibitors of Polymerase Iota; DNA polymerase iota (Homo sapiens), Q9UNA4; Pol iota fluorescent replication assay, 10 min; Potency, µM (top dose mostly 115 µM), inactives show at the top dose activity, negative = inhibition, hits mostly inhibitors; 1% of 390,000 active; AID 588590, 2011; also: potency is read from the fitted curve at half-maximal effect
#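 Fluorescent replication assay read twice, at 0 min and 10 min after adding 50 nM (final) substrate. Enzyme (10 nM) and compounds were first incubated 15 min at room temperature; enzyme-free buffer wells were negative controls.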
# GALK confirm – Confirmation Assay for Inhibitors of Human Galactokinase (GALK); Potency, µM (series often up to 115 µM), for inactives: at the highest dose activity, negative = inhibition, usual class: inhibitors; 70% of 150 active; AID 2015, 2009; shares compounds with Pol eta inh-1; purified GALK, Kinase-Glo ATP depletion luminescence
# GALK redox cs – Confirmatory Assay for Inhibitors of Human Galactokinase (GALK): Phenol-HRP redox assay counterscreen | shares compounds with Pol eta inh-1 | Potency, µM (titrated, usually from 115 µM), for inactives: at the top dose activity change, negative = H2O2 signal, hits mostly inhibitors | Phenol red-HRP H2O2 redox cycling, absorbance 600 nm | 40% of 150 active
# HEK293 viability – Secondary Assay for Inhibitors of Human Galactokinase (GALK): HEK-293 Cell Viability Assay | shares compounds with Pol eta inh-1 | 10% of 170 active | HEK-293 viability, ATP luminescence (CellTiter-Glo), 24/48 h | Potency, µM (titrated, usually from 46.1 µM), inactives show at the highest dose activity change, negative = cytotoxicity, most hits filed as inhibitors; also: potency is read from the fitted curve at half-maximal effect; % is scaled to controls: 0 for no effect and ±100 for the full control effect
# Pol kappa inh-2 – qHTS for Inhibitors of Polymerase Kappa: Confirmatory Assay for Cherry-picked Compounds | purified Pol-kappa, fluorescent strand-displacement substrate | shares compounds with Pol eta inh-1 | Potency, µM, hits mostly inhibitors | AID 720501, 2013 | 76% of 920 active; also: potency is read from the fitted curve at half-maximal effect
# Pol eta inh-2 – qHTS for Inhibitors of Polymerase Eta: Confirmatory Assay for Cherry-picked Compounds | shares compounds with Pol eta inh-1 | Pol eta primer extension, TAMRA/BHQ fluorescence, 10 min | Potency, µM, actives largely listed as inhibitors | 64% of 2,600 active; also: potency is read from the fitted curve at half-maximal effect
# * hit, by the source's call; ? = inconclusive; nt = no result shown; [ ] = remark or other dose. The list is not random: actives were taken first. Their share in the collection is about 2.4%. Calls follow the shape of the dose curve; as a rule, active = well fitted curve in the direction sought with a large enough effect; inconclusive = small, poorly fitted or top-dose-only effect, or another doubt; inactive = no such curve, though single readings can be large; an effect the other way counts as inactive or inconclusive.
SMILES,Pol kappa inh-1,POLB inh,TDP1 inh,FEN1 inh,Pol eta inh-1,POLI inh,Pol eta inh-2,others
CC(C)C#N,nt,nt,3%,nt,nt,nt,nt,
CCC[CH2][Sn]([Cl])([Cl])[Cl],nt,nt,4%,nt,nt,nt,nt,
COc1cccc(N2C(=O)/C(=C/c3ccc(C)o3)C(=O)NC2=S)c1,-10%,45µM*,nt,?,13µM*,?,60*,Pol kappa inh-2=30*
O=C1NC(=S)N(Cc2ccco2)C(=O)/C1=C\c1cccs1,nt,1.1µM*,nt,nt,nt,nt,nt,GALK confirm=?;GALK redox cs=2%;HEK293 viability=-2%
c1ccc(P(c2ccccc2)c2ccccc2)cc1,nt,nt,18%,nt,nt,nt,nt,
CCN(CC)c1ccc(/C=C2/C(=O)NC(=O)N(Cc3ccco3)C2=O)cc1,50µM*,-27%,?,?,10µM*,22µM*,?,
Cc1cc(/C=C2/C(=O)NC(=O)N(Cc3ccco3)C2=O)c(C)n1-c1ccccc1,71µM*,18µM*,3%,4%,35µM*,2.2µM*,76*,
Cc1ccc2c(c1)C1CN(C)CCC1N2C(=O)c1ccccc1NS(=O)(=O)c1cccc(C(F)(F)F)c1 (stereo not drawn),-14%,?,5%,-6%,-13%,10%,nt,
Cc1cccn2c(=O)cc(COc3cccc(NC(=O)COc4ccc(F)cc4)c3)nc12,-13%[60.1 µM],-27%,0%,-10%,?,-4%,nt,
C=CCN1C(=O)/C(=C/c2cccs2)C(=O)NC1=S,-23%,79µM*,3%,-8%,?,?,?,
O=S(=O)(CCN1CCN(c2ccccn2)CC1)c1ccc(Cl)cc1Cl,-2%,0%,0%,1%,-10%,175%,nt,
CCOC(=O)CC(SP1(=S)OCC2(CCCCC2)CO1)C(=O)OCC (stereo not drawn),-36%,nt,nt,-26%,?,?,67*,
CN(C(=O)CSc1nnc(COc2ccccc2F)n1N)C1CCCCC1,-3%,nt,-1%,-1%,-13%,31%,nt,
O=C1NC(=O)N(CCC2=CCCCC2)C(=O)/C1=C\c1cccs1,-29%,?,0%,?,20µM*,40µM*,?,
Cc1ccc(NS(=O)(=O)c2ccc(Cl)c(N=Nc3c(O)[nH]c(=O)[nH]c3=O)c2)cc1Cl,-3%,nt,-8%,45µM*,22µM*,?,nt,Pol kappa inh-2=60*
Cc1ccc(/C=C2\C(=O)NC(=S)N(c3ccc(F)cc3)C2=O)o1,25µM*,16µM*,nt,?,13µM*,?,30*,Pol kappa inh-2=17*
CCN1C(=O)C(=C2C=C(C)N(Cc3ccco3)C(C)=C2)C(=O)N(CC)C1=S,-5%,3%,-1%,-10%,-17%,37%,nt,
O=c1[nH]c(=O)n(-c2cccc(F)c2)c(O)c1/C=C1\C=Nc2ccccc21,-10%,2%,nt,11%,-25%,14µM*,nt,
CCOc1ccc(-n2c(/C=C/c3ccccc3)nc3ccccc3c2=O)cc1,-9%[60.1 µM],0%,3%,10%,-13%,5%,nt,
CCc1ccc(N2C(=O)NC(=O)/C(=C/c3cccn3CCOc3ccc(C)cc3)C2=O)cc1,-15%,35%,5%,1%,?,?,nt,
CN1C(=O)/C(=C/c2cccn2-c2ccc3ccccc3c2)C(=O)NC1=S,32µM*,22µM*,11%,?,4µM*,8.9µM*,?,
Cn1cccc1/C=C1\C(=O)NC(=O)N(Cc2ccccc2Cl)C1=O,32µM*,-27%,2%,?,28µM*,20µM*,67*,
CN(C)c1ccc(/C=C2\C(=O)NC(=O)N(CCc3ccc(F)cc3)C2=O)cc1,-7%,3%,-2%,-6%,-2%,?,nt,
Nc1nonc1C(=O)N/N=C/c1ccc([N+](=O)[O-])o1,?,?,-2%,-26%,20µM*,32µM*,?,
Cc1cccc(OCCn2cccc2/C=C2/C(=O)NC(=O)N(Cc3ccco3)C2=O)c1,28µM*,32µM*,-10%,-33%,22µM*,8.9µM*,76*,
SMILES,Pol kappa inh-1,POLB inh,TDP1 inh,FEN1 inh,Pol eta inh-1,POLI inh,Pol eta inh-2,others
Cc1ccc(/C=C2\C(=O)NC(=S)N(c3ccc(F)cc3)C2=O)s1,-20%,?,-4%,3%,?,?,nt,
CN1CCc2cc3c(c4c2[C@H]1Cc1ccccc1-4)OCO3,?,nt,21%,nt,nt,nt,nt,
O=[N+]([O-])c1ccc2c3c(cccc13)CC2,nt,nt,14%,nt,nt,nt,nt,
COc1ccc(N2C(=O)/C(=C/c3cccs3)C(=O)NC2=S)cc1,-32%,-1%,-5%,-4%,4%,?,nt,
COc1ccc(NS(=O)(=O)c2cc(N=Nc3c(O)[nH]c(=O)[nH]c3=O)ccc2Cl)cc1,-34%,nt,4%,-11%,-10%,53%,nt,
O=c1c2ccccc2nc(/C=C/c2ccc(O)cc2)n1-c1ccc(O)cc1,6%,?,nt,10%,?,-12%,nt,
O=C1NC(=O)N(c2ccccc2F)C(=O)/C1=C/c1ccc(Sc2nc3ccccc3[nH]2)o1,22µM*,22µM*,2%,?,20µM*,?,30*,Pol kappa inh-2=27*
Cc1ccccc1N1C(=O)NC(=O)/C(=C\c2ccc3c(c2)CCCN3Cc2ccccc2)C1=O,-29%,25µM*,0%,-36%,20µM*,?,?,
N#CC(Cl)(Cl)Cl,nt,nt,13%,nt,nt,nt,nt,
